From PubChem BioAssay AID1259422 (The Scripps Research Institute Molecular Screening Center, 2018)
Values joined by “and” are separate entries in the source; they are usually repeats but may differ in a detail not shown here. Equal entries are not always repeated. Among all 640,000 compounds or so, about 9,300 (1.5%) were called active. Cut-off read from the data, not from the text of the source: active = inhibition above about 32%; inactive = the rest. Only a selection was taken, and actives are over-represented in it overall.

Assay: TEAD-YAP interaction inhibition, primary screen, TEAD-YAP interaction inhibitor project, luminescence, HEK-TIYL cells (AID 1259422);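 note: 0% = median of test compound wells and 100% = reference inhibitor wells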
Conditions: TEAD-Gal4/YAP UAS-luciferase luminescence, at 9.12 µM, stronger effect = higher value

Row | SMILES | inhibition
1 | O=C(O)c1nnn(-c2ccccc2)c1C(=O)O | 5.21% (inactive)
2 | CCOC(=O)Cn1c(=O)c2c(nc3n2CC(C)CN3c2ccccc2C)n(C)c1=O (stereo not given) | 2.64% (inactive)
3 | Fc1ccc(Nc2ncnc3ccc(I)cc23)cc1 | 25.1% (inactive)
4 | COCc1cc(C(C)=O)ccc1OCC(=O)c1cc(C)n(-c2ccc(F)cc2)c1C | -1.2% (inactive)
5 | Cc1ccccc1-n1c(-c2ccc(Br)cc2)n[nH]c1=S | -9.56% (inactive)
6 | CC(=O)c1ccc(N2Cc3ccccc3C2)cc1 | 38.4% (active)
7 | COc1ccccc1N/C=C/C(=O)c1ccc(OC)c(OC)c1 | -24% (inactive) and -18.3% (inactive)
8 | O=C(Nc1c(C(=O)N2CCC(Cc3ccccc3)CC2)cnn1-c1ccccc1)c1ccco1 | -7.49% (inactive)
9 | O=S(=O)(/C=C/c1ccccc1)N1CCN(CC(O)COCc2ccccc2)CC1 (stereo not given) | 1.15% (inactive)
10 | COc1ccc(Nc2ncnc3c2cnn3-c2ccc(OC)cc2)cc1 | -19.6% (inactive)
11 | CCOc1ccc(Nc2nc(Nc3ccc(C(C)=O)cc3)nc(C)c2[N+](=O)[O-])cc1 | 6.26% (inactive)
12 | O=C(CN1C(=O)c2ccccc2S1(=O)=O)N1CCN(Cc2ccccc2)CC1 | -9.54% (inactive)
13 | Cc1cc(C(=O)COC(=O)C(CC(C)C)NC(N)=O)c(C)n1Cc1cccs1 (stereo not given) | 66.1% (active)
14 | COc1ccccc1NS(=O)(=O)c1ccc(Cl)c(C(=O)Nc2ccccc2C)c1 | 0.37% (inactive)
15 | Fc1ccc(Nc2nc(NCC3CCCO3)c3ccccc3n2)cc1 (stereo not given) | 42.1% (active)
16 | C=CCOC(=O)c1sc(N2C(=O)C(=O)/C(=C(/O)c3ccccc3)C2c2ccc(C)cc2)nc1C (stereo not given) | 7.19% (inactive)
17 | COCCNC(=O)c1ccc2c(c1)ncn2-c1ccc(C)c(Cl)c1 | -17.5% (inactive)
18 | CCOC(=O)C1=CN(C(C)C)C=C(C(=O)OCC)C1c1cccc([N+](=O)[O-])c1 | 4.81% (inactive)
19 | O=C(Nc1nc(-c2ccc(F)cc2)cs1)c1ccc([N+](=O)[O-])cc1 | 6.37% (inactive)
20 | COc1ccc(N2CCN(S(=O)(=O)c3ccc(Cl)cc3)CC2)c([N+](=O)[O-])c1 | 6.09% (inactive)

Row | SMILES | inhibition
21 | CCOC(=O)c1c(NC(=O)CSc2nnc(CNC(=O)c3cccs3)n2-c2ccccc2OC)sc2c1CCCCC2 | 11.5% (inactive)
22 | Cn1ncc(I)c1C(=O)N1CCc2ccccc2C1 | -9.15% (inactive)
23 | Cc1ccnc(NC(c2ccccc2Cl)c2ccc3cccnc3c2O)c1 (stereo not given) | 77.9% (active)
24 | O=C1Cc2cc(Nc3cc(Nc4ccccn4)c(C(F)(F)F)cn3)ccc2N1 | 22.7% (inactive)
25 | COCCSc1nc2c(c(=O)[nH]c(=O)n2C)n1Cc1ccccc1Cl | 2.74% (inactive)
26 | COc1cc(OC)cc(C(=O)N/N=C(\C)CC(=O)Nc2ccccc2-c2ccccc2)c1 | 51.5% (active)
27 | O=C(Nc1cccc(O)c1)c1cncc(Br)c1 | -19.1% (inactive)
28 | CC1=C(C#N)C(c2ccccc2Br)C2=C(CC(c3ccccc3)CC2=O)N1 (stereo not given) | 37.1% (active)
29 | O=C(Nc1cccc(Cl)c1)Nc1noc2c1COc1ccccc1-2 | -1.02% (inactive)
30 | CCCCCNC(=O)c1cc(C)nc2ccccc12 | 2.15% (inactive)
31 | Cc1nc(C)c(-c2csc(Nc3ccc(Br)cc3)n2)s1 | 52.5% (active)
32 | O=C1/C(=C/c2cccnc2)Oc2cc(OC(=O)C3CC3)ccc21 | 33.5% (active)
33 | COc1ccccc1-c1cc2nc(C)c(CCC(=O)O)c(C)n2n1 | 48.5% (active)
34 | COCCCNC(=O)Cn1cc(/C=C(\C#N)C(=O)NCc2ccco2)c2ccccc21 | 3.94% (inactive)
35 | C/C(CC(C)C)=N\NC(=O)c1nnn(-c2nonc2N)c1-c1ccccc1 | -8.99% (inactive)
36 | COc1ccc(-c2nc(NCCOc3ccccc3)nc(OC)n2)cc1 | -21.8% (inactive)
37 | CC1CCN(C(=O)c2c[nH]c3ccc(S(=O)(=O)N(C)c4ccc(C(C)C)cc4)cc3c2=O)CC1 | -1.81% (inactive)
38 | Cc1ccc(-c2csc(Nc3ccccc3)n2)c(C)c1 | -65% (inactive)
39 | C/C(=C\C(=O)ONC(=O)c1ccccc1)NCc1ccccc1 | -18.2% (inactive)
40 | CCOC(=O)c1cccc(NC(=O)Cn2cc3c(n2)CCCCC3)c1 | 8.83% (inactive)

Row | SMILES | inhibition
41 | CCOc1ccc(O)c(/C=N/NC(=O)CNc2ccc3ccccc3c2)c1 | -7.17% (inactive)
42 | Cc1cc(Nc2ccc(N3CCOCC3)cc2)nc(NCc2ccc3c(c2)OCO3)n1 | 38.4% (active)
43 | NC(=O)c1ccc(-c2nccc(NC3CCN(Cc4ccccc4)CC3)n2)cc1 | -1.25% (inactive)
44 | O=C(N/N=C/c1ccc([N+](=O)[O-])o1)c1cccc(F)c1 | -23.7% (inactive)
45 | O=c1oc2cc(O)ccc2cc1-c1ccc(F)cc1 | 36% (active)
46 | CN(c1nc(N)ncc1[N+](=O)[O-])C1CCCCC1 | 33.8% (active)
47 | Cc1sc2nc3n(c(=O)c2c1-c1cccs1)CCC3 | -2.17% (inactive)
48 | CCCS(=O)(=O)N1CCCc2ccc(NC(=O)CC(C)C)cc21 | 3.52% (inactive)
49 | Cc1nc(NC(=O)c2cc(Br)ccc2Cl)sc1C | -57.6% (inactive)
50 | Clc1ccccc1Nc1nc(N2CCOCC2)c2ccccc2n1 | 0.09% (inactive)
51 | Cc1cc(Nc2ccccc2Cl)n2nc(C)nc2n1 | -1.89% (inactive)
52 | c1ccc(N2CCN(N=C3c4ccccc4-c4ccccc43)CC2)nc1 | -13.3% (inactive)
53 | O=C(N/N=C/c1ccc2c(c1)OCO2)C12CC3CC(CC(C3)C1)C2 | -46.5% (inactive)
54 | c1ccc(Nc2nc(Nc3ccc(N4CCOCC4)cc3)nc3nc[nH]c23)cc1 | 24.1% (inactive)
55 | COc1cc(/C=C2/SC(=Nc3ccccc3Cl)NC2=O)cc(OC)c1OC | -2.07% (inactive)
56 | CC1CCc2c(sc(NC(=O)c3cc4ccccc4oc3=O)c2C#N)C1 (stereo not given) | 11.2% (inactive)
57 | COc1cc2nc(Nc3cccc(N(C)C)c3)nc(Nc3cc(OC)c(OC)c(OC)c3)c2cc1OC | -1.74% (inactive)
58 | OC1(c2ccc(F)cc2)CC2CCC(C1)N2c1ncnc2nc[nH]c12 (stereo not given) | 1.25% (inactive)
59 | O=C(NNc1ncc([N+](=O)[O-])cc1[N+](=O)[O-])c1ccncc1 | 6.87% (inactive)
60 | Cc1nccn1CC(O)COc1ccc(Br)cc1 (stereo not given) | 5.95% (inactive)
